# Screening results: PubChem BioAssay, several laboratories
# An excerpt weighted towards active compounds, which were near 3.3% of everything screened.
# SMARCA2 activ: SMARCA2 (BRM) function activators, primary screen, cell-based, luminescence, high throughput; MG213 cells, MMTV-luciferase reporter, dexamethasone, overnight; activation, % at 9.1 µM; hit rate 1% among 370,000; AID 652017, 2013; in the data active = activation above about 7.8%
# 697 NFkB inh: inhibitors of PMA/ionomycin-induced NF-kB reporter, 697 cells, primary screen, B-cell NF-kB inhibitor project, cell-based, luminescence, uHTS. 697 B-cell NF-kB luciferase reporter, 16 h. inhibition, % at 4 µM. hit rate 0.33% among 330,000; in the data active = inhibition above about 35%
# Gli-Sufu block: Gli-Sufu pathway antagonists, primary screen, luciferase luminescence, Sufu-KO-LIGHT cells, uHTS; inhibition, % at 5 µM; Sufu-KO-LIGHT fibroblasts, Gli luciferase reporter luminescence; AID 588413, 2011; hit rate 0.74% among 340,000;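 active = inhibition above about 55%, limit read from the data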
# Jurkat NFkB inh: inhibitors of induced NF-kB luciferase reporter, primary screen, TCR NF-kB activation inhibitor project, cell-based, luminescence, uHTS | inhibition, % at 4 µM | hit rate 0.53% among 330,000 | Jurkat, PMA/ionomycin-induced NF-kB luciferase reporter; in the data active = inhibition above about 50%
# esBAF inh: Bmi1 luciferase reporter increase in mESCs, primary screen, esBAF inhibitor project, mouse ES cells, Bmi1 luciferase knock-in, single point; hit rate 2% among 350,000; AID 602393, 2012; reporter increase, % at 12.5 µM; 24 h; 100% = twice the neutral-well signal; in the data active = activation above about 40%;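 note: a rise in the Bmi1 reporter signal indicates esBAF inhibition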
# 697 NFkB conf: PMA/ionomycin-induced NF-kB reporter inhibitors, 697 retest, confirmation, B-cell NF-kB inhibitor project, cell-based, luminescence, single concentration; shares compounds with 697 NFkB inh; 697 B-cell NF-kB luciferase, 16 h; inhibition, % at 4 µM; hit rate 35% among 2,000; AID 449746, 2010; in the data active = inhibition mostly above about 28%, no sharp cut-off; inactive = mostly below about 22%
# Hits are given with their value; n = inactive; x = no result given.
SMILES,SMARCA2 activ,697 NFkB inh,Gli-Sufu block,Jurkat NFkB inh,esBAF inh,697 NFkB conf
CC1C(=O)OC(c2ccc(Cl)cc2)C(C)(C)C1=O (stereo not given),n,n,n,n,n,x
CCc1ccc(N=c2c([N+](=O)[O-])nn(-c3ccc4c(c3)OCCO4)n2O)cc1,n,n,n,n,x,x
O=c1cc(Nc2ccc3c(c2)OCCO3)[nH]c(=O)n1-c1ccc(Cl)cc1,n,38.2,n,n,n,n
CCC(=O)N(C)C[C@H]1Oc2cc(C#CC(C)C)ccc2S(=O)(=O)N([C@@H](C)CO)C[C@H]1C,x,x,x,x,n,x
CO[C@H]1CN(C)C(=O)c2ccc(NC(=O)c3cnccn3)cc2OC[C@@H](C)N(C(C)=O)C[C@@H]1C,x,x,x,x,n,x
COc1ccc2cc3cc(C(=O)N4CCCCCC4)oc3nc2c1,x,n,n,n,n,n
CCC(C)NC(=O)c1c(N)n(/N=C/c2ccccn2)c2nc3ccccc3nc12 (stereo not given),n,52.1,n,n,n,44.3
COc1ccc(NS(=O)(=O)c2cc(NC(=O)c3nn(C)c(=O)c4ccccc34)ccc2OC)cc1,n,37,n,n,n,n
Nc1cc(Cl)nc(N/N=C/c2ccc([N+](=O)[O-])cc2)n1,n,40.9,n,n,x,n
CC(C)OCCCNC(=O)c1c(N)n(/N=C/c2ccccn2)c2nc3ccccc3nc12,n,44.2,n,n,n,36.8
CCN(CC)C(=O)N1c2ccccc2C=Cc2ccccc21,n,n,n,n,x,n
CN(C)C(=O)C[C@@H]1CC[C@H]2[C@@H](COC[C@@H](O)CN2Cc2ccc(C(F)(F)F)cc2)O1,x,x,x,x,n,x
Nc1ccc(S(=O)(=O)Nc2cnc3ccccc3n2)cc1,n,n,n,n,n,x
COCC#Cc1cnc2c(c1)C(=O)N([C@@H](C)CO)C[C@H](C)[C@@H](CN(C)C(=O)NC1CCCC1)O2,x,x,x,x,n,x
Cc1sc2nc(C3CC3)nc(SCC(=O)N3c4ccccc4CC3C)c2c1C (stereo not given),x,n,n,n,n,n
CO[C@H]1CN(C)C(=O)c2ccc(NC(=O)c3cnccn3)cc2OC[C@H](C)N(CCc2ccccc2)C[C@H]1C,x,x,x,x,n,x
CCOC(=O)/C(=N\Nc1ccccc1)S(=O)(=O)c1ccccc1,n,n,n,n,n,x
CC1(C)CC(=O)C(=Cc2cn(CCC#N)nc2-c2ccc(Cl)cc2)C(=O)C1,n,n,n,n,x,x
C[C@@H](NC(=O)C[C@@H]1CC[C@H]2[C@@H](COC[C@H](O)CN2C(=O)Nc2ccccc2)O1)c1ccccc1,x,x,x,x,n,x
Oc1ccc(C[C@@H]2CNCCN2CCC23CC4CC(CC(C4)C2)C3)cc1,n,37.2,n,n,n,n
Cc1ccnc(Nc2nc(-c3ccccc3)cs2)c1,n,n,n,n,n,n
CC(C)CC#Cc1ccc2c(c1)O[C@H](CN(C)C(=O)Cc1ccccc1)[C@@H](C)CN([C@@H](C)CO)S2(=O)=O,x,x,x,x,n,x
C[C@@H]1CN([C@H](C)CO)C(=O)Cc2cc(NS(=O)(=O)c3ccccc3)ccc2O[C@H]1CN(C)C(=O)Nc1ccc(F)cc1,x,x,x,x,n,x
O=C(NCc1cccnc1)c1cccn2c(=O)c3sccc3nc12,n,38,n,n,n,n
COc1cccc(S(=O)(=O)N[C@H]2CC[C@@H](CCNC(=O)Cc3ccncc3)O[C@H]2CO)c1,x,x,x,x,n,x
O=[N+]([O-])c1ccn(-c2nc(-c3ccccc3)cc(C(F)(F)F)n2)n1,n,38.9,n,n,x,n
CC(C)NC(=O)N(C)C[C@@H]1Oc2ncc(C#CC3(O)CCCC3)cc2C(=O)N([C@H](C)CO)C[C@H]1C,x,x,x,x,n,x
C[C@@H]1CN([C@H](C)CO)C(=O)c2cccc(NS(C)(=O)=O)c2O[C@@H]1CN(C)S(=O)(=O)c1cn(C)cn1,x,x,x,x,n,x
CC(=O)c1ccc(OCc2cc(C(=O)N3CCCCCCC3)no2)cc1,n,n,n,n,n,x
CCCN1C[C@H](C)[C@@H](OC)CN(C)C(=O)c2ccc(NC(=O)Nc3ccccc3F)cc2OC[C@H]1C,x,x,x,x,n,x
